# Compounds with a hit are over-represented: about 32% of the library has one in this group of screens.
# CYP2C9 act: CYP2C9 (human) activation. P11712. 96,000 tested, 1.4% active. recombinant CYP2C9, luciferin-H conversion, luminescence; hits give high values; factor 1 = untreated enzyme, 0 = blocked. activation factor at 5 µM;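 active = activation factor of 2 or more for CYP2C9 at a 5 µM dose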;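 note: 0 = sulfaphenazole-blocked wells and 1 = vehicle-only wells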
# Target sequence (P11712 whole entry, looked up): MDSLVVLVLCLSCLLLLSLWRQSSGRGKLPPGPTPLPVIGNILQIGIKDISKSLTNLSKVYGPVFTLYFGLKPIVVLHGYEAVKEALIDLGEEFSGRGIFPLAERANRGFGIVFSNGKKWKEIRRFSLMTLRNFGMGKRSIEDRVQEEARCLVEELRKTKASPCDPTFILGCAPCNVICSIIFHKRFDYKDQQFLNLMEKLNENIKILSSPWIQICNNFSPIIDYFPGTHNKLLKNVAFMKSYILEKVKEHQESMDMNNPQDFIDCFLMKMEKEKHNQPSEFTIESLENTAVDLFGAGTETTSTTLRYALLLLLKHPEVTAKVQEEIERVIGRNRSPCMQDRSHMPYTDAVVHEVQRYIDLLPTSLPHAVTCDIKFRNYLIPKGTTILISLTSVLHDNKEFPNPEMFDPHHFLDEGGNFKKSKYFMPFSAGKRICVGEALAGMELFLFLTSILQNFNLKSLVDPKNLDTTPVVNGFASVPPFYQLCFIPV
# CYP2C9 inh: human CYP2C9 inhibition; CYP2C9 Supersomes, luciferin-H conversion, luminescence; AID 777; 96,000 tested, 20% active; inhibition, % at 5 µM;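 active = blocking of liver enzyme CYP2C9 beyond about 50% at 5 µM, limit read from the data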
# CYP2C19 inhib: human CYP2C19 inhibition | P33261 | CYP2C19 Supersomes, luciferin-H EGE luminescence, 30 min | inhibition, % at 5 µM | 96,000 tested, 21% active;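 active = CYP2C19 inhibition above a set limit at 5 µM in the primary screen, cut at about 50% in these data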;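 note: plate controls were negative control wells for no effect and 2.5 mM tranylcypromine positive control for full effect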
# PostGolgi yeast: growth inhibition of a yeast mutant, post-Golgi transport screen | post-Golgi transport phenotypic cell assay | inhibition, % at 10 µM | 98,000 tested, 0.9% active | AID 739;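 note: yeast cells grown in 1536-well plates; yeast grown about 18 h at 30C before absorbance read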
# CYP2C19 act: increases human CYP2C19 enzyme activity; 96,000 tested, under 10 active; activation factor at 5 µM; recombinant CYP2C19, luciferin-H EGE luminescence; hits give high values; 0 = fully inhibited enzyme, 1 = untreated enzyme;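 active = activation factor of at least 2 at 5 µM in the primary screen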;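 note: 0 = wells with 2.5 mM tranylcypromine and 1 = vehicle-only wells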
# PostGolgi ctrl: inhibits growth of the yeast control strain | inhibition, % at 10 µM | 98,000 tested, 5% active | efflux-deficient yeast background strain, growth absorbance A615, 16 h | AID 738
# * hit, by the source's call. Cut-off read from the data, not from the text of the source, unless noted: active = inhibition above about 30%; inactive = the rest.
SMILES,CYP2C9 act,CYP2C9 inh,CYP2C19 inhib,PostGolgi yeast,CYP2C19 act,PostGolgi ctrl
COCCCNCCOc1cc(C(C)C)ccc1C,1,0,10,6,0.9,19
COc1ccccc1N1CCN(c2ncnc3c2oc2ccccc23)CC1,0.7,27,16,6,0.8,38*
Cc1ccc2[nH]c(=O)c(N3CCOCC3)c(-c3ccccc3)c2c1,1.1,-11,-7,-3,1.1,21
Cc1ccc(N(CC(N)=O)C2SC(=O)N(Cc3ccccc3)C2=O)cc1 (stereo not given),1,0,42,0,0.6,11
CC1(C)CC(=O)C2=C(C1)N(CC1CCCO1)C(=O)C2(NC(=O)c1cccnc1)C(F)(F)F (stereo not given),0.9,12,-3,8,1,22
CCC(Sc1nc2ccccc2[nH]1)C(=O)Nc1cc(C)on1 (stereo not given),0.6,37,46,-2,0.5,6
CO/N=C(\CS(=O)(=O)Cc1ccc(OC)cc1)c1ccc(Cl)cc1,0.9,7,37,-7,0.6,0
CON/C=C(\C=Nc1ccccc1)c1ncc(C(F)(F)F)cc1Cl,1.1,-14,37,-2,0.6,10
CC(C)N1CC(C(=O)O)CC1=O (stereo not given),1.1,-15,1,9,1,1
Cc1ccc2occ(/C=N/O)c(=O)c2c1,1,3,-1,-6,1,3
COC(=O)CN(CCc1ccccc1)S(=O)(=O)c1ccc(OC)c(OC)c1,0.7,32,99*,4,0,8
O=C(CSc1nnc2ccccn12)Nc1ccccc1C(=O)NC1CC1,1,3,-5,5,1.1,4
O=C(N1CCOCC1)N(Cc1ccco1)CC1CCCO1 (stereo not given),0.9,9,-3,-6,1,3
COC(=O)CSc1nc(N)nc(C)c1Br,1.1,-7,-4,1,1,-3
O=C(Nc1ccc(S(=O)(=O)NCCc2ccccc2)cc1)c1ccco1,0.1,95*,59*,2,0.4,10
Cc1oc(-c2ccccc2F)nc1CN1CCC(C(=O)NCCC2=CCCCC2)CC1,2.3*,-127,5,-4,1,4
CCOc1ccc2nc(SCC(=O)c3ccc(C)s3)sc2c1,0.9,12,51*,-7,0.5,2
COc1ccc(C(=O)Nc2cccc(C)c2)cc1,0.9,9,71*,6,0.3,4
Cc1ccc(-n2nnnc2SCC(=O)c2ccc3c(c2)NC(=O)CO3)c(C)c1,1.2,-22,18,-2,0.8,-4
CCOC(=O)C1CCCN(CCC(=O)Nc2ccccc2)C1 (stereo not given),0.9,8,14,10,0.9,-4
C=CCn1c(C)cc(C(=O)CSc2nc3ccccc3o2)c1C,0.7,25,64*,-14,0.4,52*
O=C(C1CCN(S(=O)(=O)c2cccc3cccnc23)CC1)N1CCc2ccccc21,2.1*,-112,43,-2,0.6,-1
CCOC(=O)C1=C(NC#N)OC(C)=C(C)C1c1ccc(O)cc1 (stereo not given),0.3,70*,96*,-4,0,3
Cc1ccc(NC(=O)c2ccccc2Cl)c(Cl)c1,2.2*,-120,8,19,0.9,7
CC1CCc2sc3ncnc(N4CCOCC4)c3c2C1 (stereo not given),0.4,61*,96*,26,0,9
SMILES,CYP2C9 act,CYP2C9 inh,CYP2C19 inhib,PostGolgi yeast,CYP2C19 act,PostGolgi ctrl
COCCCNc1cc(C)nc2ccccc12,0.9,5,2,-3,1,9
COCC(=O)N(c1ccc(C(C)C)cc1)C1C=CS(=O)(=O)C1 (stereo not given),1,-2,-4,-5,1,-6
Cc1cc(NC(=O)CSc2nc(C(C)C)nc3sc4c(c23)CCCC4)no1,0.2,76*,80*,2,0.2,-4
CCn1cc(C(=O)NCC2CCCO2)c(=O)c2cc(S(=O)(=O)N3CCC(C)CC3)ccc21 (stereo not given),0.6,44,-1,-12,1,10
COc1ccc(OC)c(C(c2nnnn2C2CCCC2)N2CCN(c3ccccc3F)CC2)c1 (stereo not given),0.1,94*,95*,9,0.1,12
CC1CCN(S(=O)(=O)c2ccc3[nH]c(=O)cc(C(=O)O)c3c2)CC1,0.6,40,7,-15,0.9,31*
COc1cccc2sc(NC(=O)c3ccc(S(=O)(=O)N4CCOCC4)cc3)nc12,0.1,86*,64*,-3,0.4,9
c1ccc(Nc2nc(N3CCCCC3)nc(N3CCNCC3)n2)cc1,1,1,14,1,0.9,15
Cc1ccc(NC(=O)C2(S(=O)(=O)c3ccc(C)cc3)CC2)cc1,0.5,49,36,-10,0.6,7
CC(CC(=O)NCc1ccccc1)C1CCCO1 (stereo not given),0.4,60*,49,2,0.5,-2
O=C(Nc1ccc2c(c1)OCO2)C1CCCN(S(=O)(=O)Cc2ccccc2)C1 (stereo not given),0.6,36,14,-4,0.9,42*
O=C1CCN(Cc2nnnn2CC2CCCO2)c2ccccc2N1 (stereo not given),1.1,-9,-10,-1,1.1,11
COc1ccc2cc3cc(C(=O)N4CCN(Cc5ccc6c(c5)OCO6)CC4)oc3nc2c1,0.5,53*,20,3,0.8,11
Cc1ccc(Cn2ccc(NC(=O)c3nn(C)cc3Cl)n2)cc1,1,-5,49,-7,0.5,5
CC(=O)OC1C(OC(C)=O)N(C(C)=O)C(=O)N1C(C)=O (stereo not given),1.1,-8,14,5,0.9,-2
O=C1Nc2ccc(S(=O)(=O)NCCC3=CCCCC3)c3cccc1c23,0.6,37,61*,-6,0.4,8
Cc1cc(N=Cc2c(O)n(-c3ccc4c(c3)OCO4)c(=O)c3ccccc23)ccn1,0.4,60*,55*,0,0.4,30*
Cc1nccn1-c1ncnc2sc3c(c12)CCCC3,0.9,5,22,13,0.8,0
CC(C)N(Cc1nc(-c2ccc(Cl)cc2)no1)C(=O)CCCN1C(=O)c2ccccc2C1=O,0.1,86*,88*,3,0.1,40*
c1ccc(Cn2nnnc2C(c2cccnc2)N2CCN(c3ccccc3)CC2)cc1 (stereo not given),0.8,19,14,92*,0.9,90*
Cc1cc(C(F)(F)F)nn1CCCNC(=O)c1cnccn1,0.9,8,50*,4,0.5,20
Cc1cc(C)nc(SCC(=O)Nn2cnnc2)n1,0.8,16,2,-4,1,11
CC1(C)Cc2cccc(OCC(=O)N3CCN(S(=O)(=O)c4ccccc4)CC3)c2O1,1.2,-18,31,8,0.7,27
Cc1nnc2ccc(N3CCN(c4ccccn4)CC3)nn12,1.2,-19,-22,-1,1.2,8
COc1ccc(S(=O)(=O)Nc2ccc(S(=O)(=O)N3CCCC3)cc2)cc1,0.1,89*,54*,5,0.5,7

# Source: PubChem BioAssay (several laboratories)
